The target of one test is PUM1 PUF domain R5-RAQ (Homo sapiens, UniProt Q14671 828-1176, C1007R;R1008A). In words: yeast three-hybrid, YBZ-1, SC-Leu-His + 0.5 mM 3-AT, 4 days. As to conditions: tags: N-Gal4 AD-HA kept; label: inside an RPR1-promoter hybrid RNA with tandem MS2 sites; ssRNA. An outline of the steps:
(§1)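 Pumilio-1 PUF domain libraries, randomized (NNK) at the three base-contacting residues of each repeat, were co-expressed with matching RNA elements from a centromeric plasmid in strain YBZ-1 (LexA–MS2 coat fusion, HIS3 reporter). Transformants were plated on SC-Leu (input) and SC-Leu-His + 0.5 mM 3-AT (selection) for four days, and repeat regions were PCR-amplified and Illumina-sequenced. The interaction score is the log2 change in variant frequency from input to selection, with pseudocount 1 where absent.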
Sequence of PUM1 PUF domain R3-FYG (Q14671 828-1176 C935F/R936Y/Q939G): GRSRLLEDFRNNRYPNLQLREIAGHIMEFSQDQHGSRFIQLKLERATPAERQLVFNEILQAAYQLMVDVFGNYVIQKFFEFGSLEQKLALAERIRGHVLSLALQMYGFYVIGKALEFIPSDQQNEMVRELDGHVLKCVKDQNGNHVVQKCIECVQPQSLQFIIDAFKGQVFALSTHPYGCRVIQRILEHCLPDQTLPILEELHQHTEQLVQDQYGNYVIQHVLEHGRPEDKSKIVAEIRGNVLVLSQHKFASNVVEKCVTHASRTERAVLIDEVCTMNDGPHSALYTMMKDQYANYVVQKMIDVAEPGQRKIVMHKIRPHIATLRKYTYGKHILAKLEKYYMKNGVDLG
Sequence of PUM1 PUF domain R5-RAQ (Q14671 828-1176 C1007R/R1008A): as the sequence (Q14671 828-1176 C935F/R936Y/Q939G) above, with F108C, Y109R, G112Q, C180R, R181A counted along it
For the sequence “GGCUAGAACUAGUGGAUCCCCCGGCGCCCGGCGGCUCGAGCCCGGGUAAGUGUUAAUAGUCUGCAUGCCGCCGGGCGCCAUGCCUGCAGGUCGACUCUAGAAAACAUG”, the binding signal is 4.06 log2 enrichment (interaction score).
On the same count and under the same terms, next, “GGCUAGAACUAGUGGAUCCCCCGGCGCCCGGCGGCUCGAGCCCGGGUAAGUGUAAAUAGUCUGCAUGCCGCCGGGCGCCAUGCCUGCAGGUCGACUCUAGAAAACAUG”: 1.44 log2 enrichment (interaction score); “GGCUAGAACUAGUGGAUCCCCCGGCGCCCGGCGGCUCGAGCCCGGGUAAGUGUCAAUAGUCUGCAUGCCGCCGGGCGCCAUGCCUGCAGGUCGACUCUAGAAAACAUG”: 4.49 log2 enrichment (interaction score).

Another test has as its target PUM1 PUF domain R3-FYG (Homo sapiens, UniProt Q14671 828-1176, C935F;R936Y;Q939G). The description is as above. As to conditions: tags: N-Gal4 AD-HA kept; label: inside an RPR1-promoter hybrid RNA with tandem MS2 sites; ssRNA. Put shortly: as §1
As for “GGCUAGAACUAGUGGAUCCCCCGGCGCCCGGCGGCUCGAGCCCGGGUAAGUGUAAAUAGUCUGCAUGCCGCCGGGCGCCAUGCCUGCAGGUCGACUCUAGAAAACAUG”, the binding signal was 4.62 log2 enrichment (interaction score).
Same read-out and setting: the same measure for “GGCUAGAACUAGUGGAUCCCCCGGCGCCCGGCGGCUCGAGCCCGGGUAAGUGUAAGUAGUCUGCAUGCCGCCGGGCGCCAUGCCUGCAGGUCGACUCUAGAAAACAUG”: 7.3 log2 enrichment (interaction score).
For the sequence “GGCUAGAACUAGUGGAUCCCCCGGCGCCCGGCGGCUCGAGCCCGGGUAAGUGUAAUUAGUCUGCAUGCCGCCGGGCGCCAUGCCUGCAGGUCGACUCUAGAAAACAUG”, the binding signal is 5.45 log2 enrichment (interaction score).

(Values after publication PMC8384837, “Expanding the binding specificity for RNA recognition by a PUF domain”.)
